This is part of a sample that, as a whole, favours compounds with a hit. Of some 83,000 tested, about 20% had one in any assay.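 48-hour exposure, single concentration, 96-well plates; percent growth endpoint where 0 means no net growth. Active: below 10.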 Values without a mark were called inactive. Active and inactive are the calls of the source.
These molecules were tested on KM12 colon (assay: NCI-60 one-dose screen, 48 h (100 = growth as untreated, 0 = no growth, -100 = all killed)). Conditions: 10 µM unless noted.

Point of comparison: `O=c1nc(NO)[nH]c(=O)n1Cc1ccc(F)cc1`, growth 109%. Against it:
- COc1ccc(/C=C2\CN(Cc3cn(CCCNc4ccnc5cc(Cl)ccc45)nn3)C/C(=C\c3ccc(OC)cc3)C2=O)cc1 — lower, 45.4%
- Cn1c2c(cc(S(=O)(=O)c3ccccc3)c1=O)CCc1c-2cnn1-c1cccc(Cl)c1 — lower, 101%
- O=C1OCC2=C1C(c1ccc3c(c1)OCO3)CC(=O)N2c1cccc(Cl)c1 (stereo unspecified) — lower, 101%
- Cc1nn(-c2ccccc2)c2nc3nc4c(c(N)c3c(-c3ccc(Cl)cc3)c12)CCC4 — lower, 96.6%
- CCOC(=O)C(CC(c1ccccc1)N1CCCCC1)[N+](=O)[O-] (stereo unspecified) — lower, 37.8%
- CCN(CC)CCCNc1ccc(C)c2sc3ccccc3c(=O)c12 — lower, 33.2%
- Cn1cc(C(=O)NCCC(=N)N)cc1NC(=O)CN=C(N)N — lower, 104%
- Cc1cc(=O)c2c(C)ccc(C)c2[nH]1 — higher, 130%
- COc1ccc(OC2=C(C#N)C(=N)N3c4ccccc4Sc4ccccc4C3N2)cc1 (stereo unspecified) — lower, 97.7%
- O=c1onc(-c2ccccc2)c2ccccc12 — higher, 110%
- O=C1C(Cl)=C(NCCCN2CCOCC2)C(=O)c2ccccc21 — lower, 91.4%
- CCCCc1ccc(NC(=O)C(F)(F)F)cc1 — lower, 97.3%
- O=C1CC(c2ccsc2)c2snc(-c3ccc(Cl)cc3)c2N1 (stereo unspecified) — lower, 27.6%
- COc1ccc2nc(-n3nc(C)cc3C)c(-n3nc(C)cc3C)nc2c1 — higher, 116%

For `CCOc1ccc(-c2cnnn2-c2nonc2-n2cccc2)cc1`, the growth was 8.62% (active).
`COc1ccc(-c2csc3c2-n2cccc2C3=O)cc1O` was tested, and the growth was -2.75% (active).
With `COc1cc2nc(N3CCC[C@H](NC4=CC(=O)c5ccccc5C4=O)C3)nc(N)c2cc1OC` the growth was -39.2% (active).
`CC1SC(c2ccc(Cl)cc2)N(CCc2cccs2)C1=O` (stereo unspecified) was tested, and the growth was -12% (active).
With `C[C@@H](Oc1cc(-c2cnn(C3CC4(CNC4)C3)c2)cnc1N)c1c(Cl)ccc(F)c1Cl` the growth was -18.5% (active).
With `COc1ncnc2c1ncn2C/C(Br)=C(\Br)CCl` the growth was -5.61% (active).

From PubChem BioAssay (NCI)
